This is a sample that favours compounds with a hit; in the whole collection about 1.5% have one here.
WRN inhibitor – blocks human WRN helicase; WRN helicase unwinding, fluorescent forked duplex, kinetic; Potency, µM (series often up to 114 µM), for inactives: at the top dose activity change, negative = inhibition, hits mostly inhibitors; Q14191; 360,000 compounds, 0.46% hits; further: potency means the concentration at half of the fitted maximal effect; nearly all actives have a fitted effect of over 55% in size
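Fluorescence dequenching readout, ex 525 nm/em 598 nm, kinetic mode: forked duplex DNA (100 nM final) with adjacent fluorophore and quencher unwound by WRN (20 nM final) with 2 mM ATP. Compound preincubation 15 min, room temperature.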
PGK inhibitor – blocks T. brucei phosphoglycerate kinase | P07378 | 380,000 compounds, 0.043% hits | PGK/GAPDH coupled, Kinase-Glo luminescence, 60 min | Potency, µM (top dose mostly 57.5 µM), for the others: at the highest dose activity change, negative = inhibition, most hits filed as inhibitors | AID 602233; further: potency means the concentration at half of the fitted maximal effect; nearly all actives have a fitted effect of over 60% in size
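Recombinant glycosomal PGK reaction used 1,3-bisphosphoglycerate generated in-well by GAPDH (100nM final) in 100mM TEA pH 7.6, 5mM MgCl2, 0.01% Tween-20. After 60 minutes at room temperature, ATP was read by Kinase-Glo Plus luminescence end-point.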
TDP1 inh – inhibitors of human tyrosyl-DNA phosphodiesterase TDP1. Q9NUW8. recombinant TDP1, AlphaScreen DNA substrate cleavage. Potency, µM (highest dose often 130 µM), without a hit: at the top dose activity change, negative = inhibition, most hits filed as inhibitors. 350,000 compounds, 0.28% hits. AID 485290; further: potency means the concentration at half of the fitted maximal effect; nearly all actives have a fitted effect of over 40% in size
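Recombinant human Tdp1 (E. coli-expressed, 1 nM final) preincubated with compounds 15 min at room temperature, then 5'-biotin/3'-phosphotyrosine-FITC DNA substrate (15 nM final) added for 5 min. AlphaScreen beads (10 ug/ml final) added 10 min; cleavage lowers signal.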
FEN1 inh – human FEN1 inhibition. Potency, µM (series often up to 114 µM), for the others: at the highest dose activity change, negative = inhibition, usual class: inhibitors. P39748. Recombinant FEN1 flap cleavage, fluorescence, 15 min. 390,000 compounds, 0.35% hits; further: potency means the concentration at half of the fitted maximal effect; nearly all actives have a fitted effect of over 65% in size
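Potency values derive from four-parameter Hill fits of normalized qHTS data. The reaction used 10 nM FEN1 preincubated 15 min at room temperature with compound, then 50 nM DNA substrate, read at 0 and 15 min.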
Tb PFK block – inhibitors of T. brucei phosphofructokinase | T. brucei PFK, ADP-Glo luminescence | Potency, µM (titrated, usually from 57.5 µM), without a hit: at the highest dose activity, negative = inhibition, most hits filed as inhibitors | 330,000 compounds, 0.17% hits | AID 485367;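 further: potency means the concentration at half of the fitted maximal effect; 0% = uninhibited 1x PFK enzyme wells and -100% = no-enzyme wells; nearly all actives have a fitted effect of over 60% in size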
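1.25 nM PFK with 0.5 mM F6P and 0.1 mM ATP in 0.1 M TEA pH 8.0, 5 mM MgCl2, incubated 45 min at room temperature; ADP measured by ADP-Glo luminescence; compounds titrated up to 57 uM.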
PI5P4K alpha inh – PI5P4K alpha (human) kinase inhibition; 330,000 compounds, 1.2% hits; AID 652105; max response, %; PI5P4Kalpha enzyme, ADP-Glo luminescence, 60 min; stronger effect = lower value; active means max response of -50% or lower; inconclusive means between -30% and -50%; inactive means -30% or higher; further: value at the top dose of about 77 µM
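qHTS, 1536-well: enzyme/substrate mix, compound by pin tool, 5 microM ATP final; RT 60 min; ADP-Glo reagents 1 (45 min) then 2 (30 min); luminescence.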
Numbers without * were called inactive; i = inactive; u = inconclusive; x = not tested or not shown; [ ] = dose if it differs, or a comment. Unless noted, the call rests on the fitted dose curve; in most records, active means well fitted curve in the direction sought with a large enough effect; inconclusive means small, poorly fitted or top-dose-only effect, or another doubt; inactive means no such curve, though single readings can be large; an effect the other way counts as inactive or inconclusive. Unless noted, on the % scale 0 is the no-effect control and ±100 the full control effect.

SMILES | WRN inhibitor | PGK inhibitor | TDP1 inh | FEN1 inh | Tb PFK block | PI5P4K alpha inh
Cc1cc(N2C(=O)c3ccccc3C2=O)n[nH]1 | x | x | 0% | x | x | x
CCOC(=O)C(=O)Nc1nnc(CCc2ccccc2)s1 | 2% | i | 0% | -7% | 4% | -66*
O=C(Oc1csc(=S)n1C(=O)c1ccccc1)c1ccccc1 | -52% | -3% | 0% | -19% | -10% | -75*
COc1cc(/C=C2/C(=N)N3C(=NC2=O)SN=C3S(C)(=O)=O)ccc1OS(=O)(=O)c1ccccc1 | x | x | -9% | x | -9% | x
CCOC(=O)c1cc2c(=O)n3ccccc3nc2n(Cc2ccco2)c1=NC(=O)c1ccc(Br)cc1 | x | -11% | 3% | 35µM* | x | x
COc1ccc(C2Nc3ccccc3C(=O)N2Cc2ccccc2)cc1COc1ccc(C#N)cc1 (centres undefined) | x | x | 0% | x | x | x
O=C1/C(=C/c2cccnc2)Sc2ccccc21 | u | -9% | 4% | 5% | -10% | -15
C=CC1=C(C(=O)O)N2C(=O)[C@@H](NC(=O)/C(=N\O)c3csc(N)n3)[C@H]2SC1 (stereo in doubt) | -17% | u | x | -18% | x | u
Cc1nnc(Nc2ccc(Cl)cc2)s1 | -22% | -1% | x | -2% | -4% | 9
CC(C)(C)n1ncc2c(=O)n(Cc3cccc(Oc4ccccc4)c3)cnc21 | x | x | x | 5% | x | x
CC(NC(=O)C1CCN(S(=O)(=O)c2cccs2)CC1)c1cccc(Cl)c1 (centres undefined) | -7% | -1% | -3%[56.1 µM] | -15% | -2% | -4
c1csc(CNc2ncnc3cc(-c4ccc5c(c4)OCO5)ccc23)c1 | x | x | -9% | x | x | x
O=C(O)c1ccc(CN2C(=O)c3ccc(C(=O)O)cc3C2=O)cc1 | -1% | -1% | x | -16% | 1% | -58*
Cc1ccsc1C(=O)N1CCC1(C)C(=O)Nc1cccc(C#N)c1 (centres undefined) | -4% | x | x | x | x | 2
CN(C)S(=O)(=O)c1cccc(NC(=S)NNC(=O)c2cc3ccccc3cc2O)c1 | -31% | -2% | 9% | -14% | -10% | -60*
CCN1/C(=C/C=C/c2sc3ccccc3[n+]2CC)Sc2ccccc21 | 40µM* | u | x | 3% | 0% | -19
O=C(NN1CCOCC1)c1sc2cccc(F)c2c1Cl | -1%[57.1 µM] | i | -5% | 1% | 8% | 2
CC(=O)c1ccc(NC(=O)CSc2nnc(-c3ccco3)c(-c3ccco3)n2)cc1 | 32µM* | -22% | -3% | 32µM* | -12% | -64*
Cc1ccc(N(C(=O)CNC(=O)c2ccco2)C(C(=O)NC2CCCCC2)c2cccnc2)c(C)c1 (centres undefined) | -19% | -5% | -5% | 12% | 1% | 2
COc1ccc(Cn2ncc3c4sc(C)cc4n(C)c3c2=O)cc1F | x | x | -3% | x | x | x
CC[N+]1(C)CCC(O)(c2ccc(OC)cc2)C(C(=O)c2ccc(OC)cc2)C1 (centres undefined) | 10µM* | 2% | x | 4% | x | -3
CC(C)(C)n1ncc2c(=O)n(Cc3ccc(C#N)cc3)cnc21 | x | x | x | -136% | x | x
CC1CCCCC1NC(=O)COC(=O)c1c2c(nc3ccccc13)/C(=C/c1ccco1)CC2 (centres undefined) | u | -10% | -2% | u | -16% | -83*
Cc1nc(Nc2cnc(/C=C/c3cc(C(=O)Nc4cccc(C(F)(F)F)c4)ccc3C)cn2)cc(N2CCNCC2)n1 | u | -4% | x | 79µM* | 18% | u
Nn1c(=S)[nH]c2sc3c(c2c1=O)CCCC3 | -19% | -6% | x | 10% | x | -70*
SMILES | WRN inhibitor | PGK inhibitor | TDP1 inh | FEN1 inh | Tb PFK block | PI5P4K alpha inh
COc1cc(/C=C2\SC(=O)N(c3cccc(Cl)c3)C2=O)cc([N+](=O)[O-])c1O | 50µM* | u | 6% | 89µM* | -7% | -81*
COc1ccc(-n2nc(C(=O)N3CCC(N4CCCCC4)CC3)c3c4ccccc4n(C)c3c2=O)cc1 | -7% | -6% | 3% | 89µM* | -5% | -2
COc1cccc(C(C)=C2SC(=S)NC2=O)c1 | -17% | -2% | x | 15% | x | -71*
CCOc1ccc(C2C(C#N)=C(N)SC(N)=C2C#N)cc1OC | x | x | 3% | x | -2% | x
O=[N+]([O-])c1cccc(C=Nc2cccc3ccccc23)c1O | -4%[57.1 µM] | -4% | 3% | -16% | -7% | u
CCC(C(=O)OC(C)C)c1ccc2ccccc2c1 (centres undefined) | 4% | -10% | -19% | -4% | -6% | -2
COc1ccccc1-n1c(C)cc(/C=C2/C(=N)N3C(=NC2=O)SN=C3S(C)(=O)=O)c1C | -8% | -7% | 8% | -1% | -4% | -51*
O=C(COC(=O)c1ccccc1OCCOc1ccccc1)Nc1ccc(Br)cc1 | x | x | x | -20% | x | x
CCc1cnc2ccccc2c1/C=C/c1ccc(N(C)C)cc1 | x | x | x | -32% | x | x
CCCCSCc1ccc(C(=O)O)o1 | -8% | i | 0% | 6% | -2% | x
O=C(Cc1ccc(F)cc1)OCn1nnc2ccccc2c1=O | -19% | -1% | x | 0% | 1% | 0
O=C(c1ccccc1O)N(Cc1ccccc1)Cc1ccccc1 | x | x | 1% | x | x | x
COc1ccc(CN2C(=O)c3ccc(C(=O)O)cc3C2=O)cc1 | -1% | -1% | x | 9% | 1% | -63*
Oc1c(Br)cc(/C=N/n2c(-c3ccccc3)n[nH]c2=S)cc1Br | u | -4% | 25µM* | 3% | 2% | -92*
Cc1nnc(NC(=O)CCSCCC(=O)Nc2nnc(C)s2)s1 | 50µM* | -23% | 32µM* | -23% | u | u
COc1ccc(OCC(=O)N/N=C2\CCCCc3ccccc32)cc1 | -9% | -1% | 8% | -2% | -3% | -63*
NS(=O)(=O)c1ccc(-c2ccc(/C=C3\NC(=S)NC3=O)o2)cc1 | -31% | -9% | x | 50µM* | u | -66*
CCCCCOc1ccc(/C=c2\sc3nc(=O)c(-c4ccccc4)nn3c2=O)cc1OC | -22% | -5% | 5% | -1% | -7% | 3
FC(F)(F)c1cc(NC(=S)Nc2ccc3cc4ccccc4cc3c2)cc(C(F)(F)F)c1 | x | x | 7% | x | x | x
O=[N+]([O-])c1cc(CN2CCN(c3cccc(C(F)(F)F)c3)CC2)c2cccnc2c1O | -10% | 2% | 12% | u | -3% | -68*
S=c1[nH]nc(Nc2ccc(Cl)cc2)s1 | -9% | -11% | 9% | -10% | -22% | -73*
